From the supplement of paper PMC12582362
Counter-ions that a name gives are not always drawn. Out of some 1,500 compounds screened, about 30 (2%) showed activity. The sample holds actives, similar compounds and a random draw of the others, so the mix is not that of the screen.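 The calls were made as follows: active = robust z-score below -2; a few such results were not called.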

These compounds were tested on optoTopBP1 Flp-In 293 T-REx (HEK293) cells (assay: light-induced TopBP1 condensate (nuclear foci) count, plate-normalised robust z-score vs non-control wells; higher = more TopBP1 condensates (negative = condensation inhibitor), active = hit call of the paper). Conditions: 10 µM; incubation time 2 h.

Compound | light-induced TopBP1 condensate (z-score)
CCc1ccc(C(=O)C(C)CN2CCCCC2)cc1 (stereo not drawn) [Eperisone HCl] | 1.18 (inactive)
COc1cc(NC(C)CCCN)c2ncccc2c1 (stereo not drawn) [Primaquine diphosphate] | -1.07 (inactive)
OC(c1cc(C(F)(F)F)nc2c(C(F)(F)F)cccc12)C1CCCCN1 (stereo not drawn) [Mefloquine hydrochloride] | -1.69 (inactive)
N[C@H](Cc1ccccc1)C(=O)O [D-phenylalanine] | -1.1 (inactive)
O=c1[nH]cnc2c1ncn2[C@@H]1O[C@H](CO)[C@@H](O)[C@H]1O [Inosine] | -0.394 (inactive)
CC/C=C(\C(=O)N[C@@H]1C(=O)N2C(C(=O)OCOC(=O)C(C)(C)C)=C(COC(N)=O)CS[C@H]12)c1csc(N)n1 [Cefcapene pivoxil hydrochloride] | -0.782 (inactive)
CO[C@H]1/C=C/O[C@@]2(C)Oc3c(C)c(O)c4c(c3C2=O)C2=NC3(CCN(CC(C)C)CC3)NC2=C(NC(=O)/C(C)=C\C=C\[C@H](C)[C@H](O)[C@@H](C)[C@@H](O)[C@@H](C)[C@H](OC(C)=O)[C@@H]1C)C4=O [Rifabutin] | -0.0256 (inactive)
C[C@H]1[C@@H](O)O[C@@H]2O[C@@]3(C)CC[C@H]4[C@H](C)CC[C@@H]1[C@@]24OO3 [Artenimol] | 0.222 (inactive)
CNC(=O)c1c(I)c(C(=O)NCC(=O)Nc2c(I)c(C(=O)O)c(I)c(C(=O)NCCO)c2I)c(I)c(N(C)C(C)=O)c1I [Ioxaglic acid] | 1.43 (inactive)
CCN(CC)CCCC(C)Nc1c2ccc(Cl)cc2nc2ccc(OC)cc12 (stereo not drawn) [Quinacrine dihydrochloride hydrate] | -3.15 (active)
CNCCCC12CCC(c3ccccc31)c1ccccc12 [Maprotiline hydrochloride] | -0.0912 (inactive)
CN(C)C(=O)COC(=O)Cc1ccc(OC(=O)c2ccc(NC(=N)N)cc2)cc1 [Camostat mesylate] | -0.369 (inactive)
CC(=O)OCC(=O)[C@@]12N=C(C)O[C@@H]1C[C@H]1[C@@H]3CCC4=CC(=O)C=C[C@]4(C)[C@H]3[C@@H](O)C[C@@]12C [Deflazacort] | -0.182 (inactive)
CC(C)CN(C[C@@H](O)[C@H](Cc1ccccc1)NC(=O)O[C@H]1CCOC1)S(=O)(=O)c1ccc(N)cc1 [Amprenavir] | 1.18 (inactive)
CCN(CC)C(=O)Nc1ccc(OCC(O)CNC(C)(C)C)c(C(C)=O)c1 (stereo not drawn) [Celiprolol hydrochloride] | -0.488 (inactive)
CSc1nc2cc(Cl)c(Oc3cccc(Cl)c3Cl)cc2[nH]1 [Triclabendazole] | -2.43 (active)
CC[C@]12CCCN3CCc4c(n(c5ccccc45)[C@@](O)(C(=O)OC)C1)[C@@H]32 [Vincamine] | -0.735 (inactive)
COC(=O)C1=C(C)NC(C)=C(C(=O)O[C@H]2CCN(Cc3ccccc3)C2)[C@H]1c1cccc([N+](=O)[O-])c1 [Barnidipine Hydrochloride] | -1.06 (inactive)
NC[C@@H]1O[C@@H](O[C@H]2[C@H](O)[C@@H](O[C@H]3O[C@H](CO)[C@@H](O)[C@H](N)[C@H]3O)[C@H](N)C[C@@H]2N)[C@@H](O)[C@H](O)[C@H]1O [Kanamycin A sulfate] | 0.0568 (inactive)
COc1c(O)cc2c(c1O)[C@@H]1O[C@H](CO)[C@@H](O)[C@H](O)[C@H]1OC2=O [Bergenin] | -0.755 (inactive)
CCN1CCN(Cc2ccc(Nc3ncc(F)c(-c4cc(F)c5nc(C)n(C(C)C)c5c4)n3)nc2)CC1 [Abemaciclib] | -0.486 (inactive)

Compound | light-induced TopBP1 condensate (z-score)
C[C@@H]1C[C@H]2[C@@H]3C[C@H](F)C4=CC(=O)C=C[C@]4(C)[C@@]3(F)[C@@H](O)C[C@]2(C)[C@@]1(O)C(=O)COC(=O)C(C)(C)C [Flumethasone pivalate] | -0.352 (inactive)
CC=CC(=O)N(CC)c1ccccc1C [Crotamiton] | -1.09 (inactive)
CC(C)[C@H]1CC[C@H](C(=O)N[C@H](Cc2ccccc2)C(=O)O)CC1 [Nateglinide] | -0.706 (inactive)
C=C1C[C@H]2[C@@H]3C=C(C)C4=CC(=O)CC[C@]4(C)[C@H]3CC[C@]2(C)[C@@]1(OC(C)=O)C(C)=O [Melengestrol acetate] | -0.246 (inactive)
CC(C)N1CCN(c2ccc(OCC3COC(Cn4cncn4)(c4ccc(Cl)cc4Cl)O3)cc2)CC1 (stereo not drawn) [Terconazole] | -0.114 (inactive)
C[C@H](O)[C@H](O)[C@H]1CNc2[nH]c(N)nc(=O)c2N1 [Sapropterin dihydrochloride] | 0.574 (inactive)
CC(=O)OCC(=O)[C@@]12OC3(CCCC3)O[C@@H]1C[C@H]1[C@@H]3CCC4=CC(=O)C=C[C@]4(C)[C@@]3(F)[C@@H](O)C[C@@]12C [Amcinonide] | 0.776 (inactive)
CC(=O)N[C@H]1[C@H]([C@H](O)[C@H](O)CO)OC(C(=O)O)=C[C@@H]1NC(=N)N [Zanamivir] | -0.513 (inactive)
CN(C)CCOC1=Cc2ccccc2Sc2ccc(Cl)cc21 [Zotepine] | 0.612 (inactive)
N#C/C(=C1/SCC(c2ccccc2Cl)S1)n1ccnc1 (stereo not drawn) [Lanoconazole] | 0.321 (inactive)
CC(C)=CCC1C(=O)N(c2ccccc2)N(c2ccccc2)C1=O [Feprazone] | 1.11 (inactive)
Cc1onc(-c2ccccc2)c1-c1ccc(S(N)(=O)=O)cc1 [Valdecoxib] | -1.03 (inactive)
CN[C@@H]1[C@@H](O)[C@@H](O[C@@H]2[C@@H](O)[C@H](O[C@H]3OC(CN)=CC[C@H]3N)[C@@H](N)C[C@H]2N)OC[C@]1(C)O [Sisomicin sulfate] | 0.652 (inactive)
CC(C)[C@H](N)C(=O)OCC(CO)OCn1cnc2c(=O)nc(N)[nH]c21 (stereo partly drawn) [Valganciclovir hydrochloride] | 0.111 (inactive)
NCCCC(O)(P(=O)(O)O)P(=O)(O)O [Alendronate sodium] | -0.706 (inactive)
CC(C)NCC(O)COc1cccc2[nH]c3ccccc3c12 (stereo not drawn) [Carazolol] | -1.07 (inactive)
CN(C)CCN(Cc1ccc(Cl)cc1)c1ccccn1 [Chloropyramine hydrochloride] | -0.941 (inactive)
COCCCOc1ccnc(C[S+]([O-])c2nc3ccccc3[nH]2)c1C (stereo not drawn) [Rabeprazole Sodium salt] | -0.658 (inactive)
NC[C@H]1O[C@H](O[C@H]2[C@H](O)[C@@H](O[C@H]3O[C@H](CO)[C@@H](O)[C@H](N)[C@H]3O)[C@H](N)C[C@@H]2N)[C@H](N)C[C@@H]1O [Tobramycin] | -0.114 (inactive)
CCCCc1ccc2[nH]c(NC(=O)OC)nc2c1 [Parbendazole] | -0.867 (inactive)
CC(=O)OC[C@H]1O[C@@H]([S-])[C@H](OC(C)=O)[C@@H](OC(C)=O)[C@@H]1OC(C)=O.CCP(CC)CC.[Au+] [Auranofin] | -4.74 (active)

Compound | light-induced TopBP1 condensate (z-score)
O=P(O)(O)C(O)(Cc1cccnc1)P(=O)(O)O [Risedronic acid monohydrate] | -0.826 (inactive)
OCCOCCN1CCN(C2=Nc3ccccc3Sc3ccccc32)CC1 [Quetiapine hemifumarate] | 0.443 (inactive)
O=C(Oc1cccc2cccnc12)c1ccccc1 [Benzoxiquine] | -0.428 (inactive)
CNCC[C@@H](Oc1ccccc1C)c1ccccc1 [Tomoxetine hydrochloride] | -1.4 (inactive)
COc1cccc2c1C(=O)c1c(O)c3c(c(O)c1C2=O)C[C@@](O)(C(=O)CO)C[C@@H]3O[C@H]1C[C@H](N)[C@@H](O)[C@H](C)O1 [Epirubicin hydrochloride] | -3.05 (active)
CC(C)(CO)[C@@H](O)C(=O)NCCCC(=O)O [Hopantenate calcium] | 0.00401 (inactive)
CC[N+]1(CC)CCC(=C(c2ccccc2)c2ccccc2)C1C (stereo not drawn) [Prifinium Bromide] | 1.11 (inactive)
Cc1ccc(C)c(OCCCC(C)(C)C(=O)O)c1 [Gemfibrozil] | 0.575 (inactive)
CC(=O)OCC(=O)[C@@]1(O)CC[C@H]2[C@@H]3CCC4=CC(=O)C=C[C@]4(C)[C@@]3(F)[C@@H](O)C[C@@]21C [Isoflupredone acetate] | 0.491 (inactive)
Clc1ccc(C(Cn2ccnc2)OCc2csc3c(Cl)cccc23)c(Cl)c1 (stereo not drawn) [Sertaconazole nitrate] | 0.206 (inactive)
CO[C@@H]1[C@@H](O[C@@H]2O[C@H](C)[C@@H](O[C@H]3C[C@@](C)(O)[C@@H](O)[C@H](C)O3)[C@H](N(C)C)[C@H]2O)[C@@H](CC=O)C[C@@H](C)[C@@H](O[C@H]2CC[C@H](N(C)C)[C@@H](C)O2)/C=C/C=C/C[C@@H](C)OC(=O)C[C@H]1OC(C)=O [Acetyl spiramycin] | -0.0623 (inactive)
CCCCC(CC)CNC(=N)NC(=N)NCCCCCCNC(=N)NC(=N)NCC(CC)CCCC (stereo not drawn) [Alexidine dihydrochloride] | -0.446 (inactive)
Nc1c2ccccc2nc2ccccc12 [Aminacrine] | -2.02 (inactive)
CC(C)(C)C(O)/C=C/c1ccc2c(c1)OCO2 (stereo not drawn) [Stiripentol] | 1.26 (inactive)
COC(=O)Nc1nc2cc(C(=O)c3ccc(F)cc3)ccc2[nH]1 [Flubendazol] | -2.01 (active)
CCOc1ccc2nc3cc(N)ccc3c(N)c2c1 [Ethacridine lactate] | 0.0605 (inactive)
CC(=O)N[C@@H](CC(=O)N[C@@H](CCC(=O)O)C(=O)O)C(=O)O [Spaglumic acid] | 1.44 (inactive)
CC(C)(C)C(=O)OCOC(=O)[C@@H]1N2C(=O)[C@@H](/N=C/N3CCCCCC3)[C@H]2SC1(C)C [Pivmecillinam hydrochloride] | 0.64 (inactive)
CN(C)C(=N)NC(=N)N [Metformin hydrochloride] | -0.726 (inactive)
C#Cc1cccc(Nc2ncnc3cc(OCCOC)c(OCCOC)cc23)c1 [Erlotinib] | 1.27 (inactive)
CC(=O)[C@@]12O[C@](C)(c3ccccc3)O[C@@H]1C[C@H]1[C@@H]3CCC4=CC(=O)CC[C@]4(C)[C@H]3CC[C@@]12C [Algestone acetophenide] | -1.65 (inactive)
